In PubChem BioAssay:

The molecules below were run against Left-right determination factor 2 (Homo sapiens) (UniProt O00292) (assay: LEFTY2 binders on small-molecule microarrays, primary screen, biochemical, small-molecule microarray, 635 nm fluorescence scan (AID 1110)). Settings: LEFTY2 binding, higher = more signal.
Chain of Left-right determination factor 2 (Homo sapiens) (O00292 whole entry, looked up): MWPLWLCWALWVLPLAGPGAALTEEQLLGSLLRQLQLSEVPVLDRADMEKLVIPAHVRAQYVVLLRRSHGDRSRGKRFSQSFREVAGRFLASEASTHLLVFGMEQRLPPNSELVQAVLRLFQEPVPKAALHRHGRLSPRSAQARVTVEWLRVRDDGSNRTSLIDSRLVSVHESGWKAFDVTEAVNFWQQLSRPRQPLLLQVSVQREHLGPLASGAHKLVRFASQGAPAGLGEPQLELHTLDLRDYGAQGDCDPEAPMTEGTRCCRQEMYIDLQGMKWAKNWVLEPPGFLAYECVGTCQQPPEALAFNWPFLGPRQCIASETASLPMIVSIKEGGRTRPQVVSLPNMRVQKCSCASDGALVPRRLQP
CCN1C(=O)[C@H]2[C@H]3[C@H](O)[C@H](O)CC(=NOC[C@@H](C)[C@H](OCc4ccccc4)C(C)C)[C@@H]3CC[C@H]2C1=O gave a composite z-score of 0.358. CCOC(=O)NN=C1C[C@@H](O)[C@@H](O)[C@@H]2[C@@H]3C(=O)N(C4CCCCC4)C(=O)[C@@H]3CC[C@@H]12 showed a composite z-score of 0.342. CCc1cc2c(nc1CC)CCN(CCC(C)=NOC[C@@H](O)[C@H]1O[C@@H]3OC(C)(C)O[C@@H]3[C@H]1O)C2 gave a composite z-score of 0.317. With CC(C)NC(=O)[C@@H]1c2ccccc2C(=O)N(CC23CC4CC(CC(C4)C2)C3)[C@H]1c1ccc(CO)cc1 the composite z-score was 0.606. CN1C(=O)C2C=CC(C(O)C(c3ccccc3)c3ccccc3)N(NC(=O)OC(C)(C)C)C2C1=O (stereo not given) gave a composite z-score of -0.0483. CC(C)(C)OC(=O)CC[C@]1(C(N)=O)COC(c2ccc(OCCCO)cc2)=N1 showed a composite z-score of -0.471. C/C=C\[C@@H](NCc1ccccc1Br)[C@@H](O)Cc1ccccc1 gave a composite z-score of -0.472. In the case of CCOC(=O)C1=CC[C@H]2C(=O)N(CC)C(=O)[C@@H]12, the composite z-score is reported as 0.444. For COC(=O)C1(C)C=C2C(=C(c3ccccc3)C(=O)C2C)CN1 (stereo not given), the composite z-score was -1.3. Molecule CO[C@@H]1COC(=O)CC=C[C@@H](C)[C@@H]2C=C[C@H](O)[C@@H](COC(=O)CCC[C@H]1C)O2 has a composite z-score of 1.31. Work on CCOC(=O)[C@H](Cc1ccccc1)NC(=O)CCC1CC(OC(=O)NCc2ccc3c(c2)OCO3)CC2(CCCC(COC(=O)NCC(c3ccccc3)c3ccccc3)O2)O1 (stereo not given in full) yielded a composite z-score of 0.45. Work on CN1C(=O)C2C(C1=O)C1C=C(CCCO)C2C(c2ccc(CN3CCCC3)cc2)N1C (stereo not given) yielded a composite z-score of 0.175. [N-]=[N+]=NCc1ccccc1[C@@H]1OC(c2ccc(OCCCO)cc2)=N[C@]1(Cc1ccccc1)C(=O)N1CCOCC1 showed a composite z-score of 0.343. With CO[C@@H]1COC(=O)CCC[C@@H](C)[C@H](OC)COC(=O)CCC[C@H]1C the composite z-score was 0.862. For C=COC[C@H]1CN2[C@@H](CC[C@@H](C)[C@@H]2c2ccc(Br)cc2)C(=O)O1, the composite z-score was 0.792. Molecule CC(C)=CCCC(C)=CCON=C1[C@H]2CCn3c(=O)n(Cc4cc5c(cc4Cl)OCO5)c(=O)n3[C@H]2[C@H](O)[C@@H]2O[C@H]12 has a composite z-score of 0.463. C=CCOC(=O)[C@H]1[C@@H]2C(=O)O[C@@H](c3ccccc3)[C@@H](c3ccccc3)N2[C@@H](c2ccc(OCCOC(=O)[C@H]3C[C@H]4C(=O)N5CCC[C@H]5C(=O)N4[C@H]3c3cccc(OCCO)c3)cc2)[C@]12C(=O)Nc1ccc(I)cc12 showed a composite z-score of 1.29. COc1ccc(-c2ccc3c(n2)CCCN3CC(O)CN2CCCc3nc(C)c(C)cc32)cc1 (stereo not given) was tested, and the composite z-score was 0.728. With COC(=O)[C@@]1(Cc2ccccc2)[C@H]2c3cc(C(=O)N4CCCC4)n(Cc4ccccn4)c3C[C@H]2CN1C(=O)c1ccccc1 the composite z-score was 0.0043. CC(C)NC(=O)[C@@]1(C)c2ccccc2C(=O)N(Cc2cc(F)cc(C(F)(F)F)c2)[C@H]1c1ccc(CO)cc1 gave a composite z-score of -0.0164. Work on CO[C@H]1COC(=O)[C@H](C)COC(=O)CC=C[C@@H](C)[C@H](OC)COC(=O)CC=C[C@@H]1C yielded a composite z-score of 1.15. With CC(=O)OC[C@H]1O[C@H](CCON=C(C)CCC(=O)OC[C@H]2O[C@H](C#Cc3ccccc3)C=C[C@@H]2Oc2ccc(C)cc2)C=C[C@@H]1OC(C)=O the composite z-score was 0.977. CN(C)C(=O)[C@@]1(Cc2ccccc2)N=C(c2ccc(OCCCO)cc2)O[C@H]1c1ccccc1CN=[N+]=[N-] gave a composite z-score of -0.068. With C=CCC(OC(C)=O)[C@@H]1[C@@H](N(Cc2cc3ccccc3o2)C(=O)Cc2ccc(F)cc2)c2cc(OCCCO)ccc2N1C(=O)Cc1ccc(OC)cc1 (stereo not given in full) the composite z-score was -0.0691. Molecule COc1ccc(O[C@H]2C=C[C@@H](c3ccccc3)O[C@@H]2COC(=O)CCC(C)=NO[C@H](C)c2cn([C@@H]3COC[C@H]3O)nn2)cc1 has a composite z-score of 0.51. With O=C(NN=C1C[C@@H](O)[C@@H](O)[C@@H]2[C@@H]3C(=O)N(c4cccc(Oc5ccccc5)c4)C(=O)[C@@H]3CC[C@H]12)OCc1ccccc1 the composite z-score was 0.0075. Work on C=CCOC(=O)[C@H]1[C@@H]2C(=O)O[C@@H](c3ccccc3)[C@@H](c3ccccc3)N2[C@@H](c2ccc(OCCOC(=O)[C@H]3C[C@H]4C(=O)N[C@@H](Cc5ccccc5)C(=O)N4[C@H]3c3ccc(O)cc3)cc2)[C@]12C(=O)Nc1ccccc12 yielded a composite z-score of 0.933. With COCCCNC(=O)[C@@]1(Sc2ccc(C)cc2)CC(=O)N(Cc2ccccc2)[C@@H]1c1ccc(CO)cc1I the composite z-score was -1.54. CCCCCN1CC=CC23O[C@@H]4C=CCOC(=O)[C@@H]4[C@H]2C(=O)N(C(CO)C(C)C)[C@@H]3C1=O (stereo not given in full) was tested, and the composite z-score was -0.518. Work on CO[C@@H]1COC(=O)CC=C[C@@H](C)[C@@H]2C=C[C@@H](O)[C@@H](COC(=O)CC=C[C@H]1C)O2 yielded a composite z-score of 1.12. Molecule CO[C@@H]1COC(=O)[C@H](C)NC(=O)[C@@H](C)COC(=O)CCC[C@H]1C has a composite z-score of 0.753. COC(=O)[C@@]1(Cc2ccc(OC)cc2)[C@H]2c3cc(C(=O)N4CCCC4)n(Cc4cc(F)c(F)c(F)c4)c3C[C@H]2CN1C(=O)c1ccccc1 was tested, and the composite z-score was 0.342. With CC(C)=NOCc1cccc(-c2cc(-c3ccccc3)no2)c1 the composite z-score was 0.71. CC(C)=NOCc1ccc(-c2cc(-c3ccccc3)no2)cc1 showed a composite z-score of 0.384. For Cn1cccc1C(O)C1C=CC2C(=O)NC(=O)C2N1Nc1ccccn1 (stereo not given), the composite z-score was -0.136.
